Test systems include CDK8; CDK9; CDKL1; CDKL2; CDKL3; CDKL5; CHEK1; CHEK2; CIT; CLK1; CLK2; CLK3; CLK4; CSF1R-autoinhibited; CSF1R; CSK; CSNK1A1L; CSNK1A1; CSNK1D; CSNK1E.
What all share (conditions): concentration: 1 μM, replicates: in singlicate; n = 1

Consider ten compounds from article PMC5540273 (PLoS ONE, 2017).
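Also: KINOMEscan kinase panel screen.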

On to `CCc1ccc(-c2ccc3c(c2)-c2c(cnn2C)S(=O)(=O)N3C)cc1`, for which the “%Inh” value with CDK8 is given as 0%; with CDK9, 0%; with CDKL1, 0%; in the test with CDKL2 it was 0%; in the test on CDKL3, 20%; with CDKL5, 0%. Besides, the “%Inh” value was 0% with CHEK1; 0% with CHEK2; 8% in the test on CIT; 22% in the test with CLK1; 13% in the test on CLK2; 0% in the test on CLK3. Further, the “%Inh” value in the test with CLK4 was 10%; in the test on CSF1R-autoinhibited it was 9%; in the test on CSF1R, 3%; in the test with CSK, 0%; in the test on CSNK1A1L it was 0%; with CSNK1A1, 0%. Also, the entries for the “%Inh” value in the test on CSNK1D and in the test with CSNK1E were 0% and 1%, respectively.
With `Cl.c1ccc(-c2ccc3c(Nc4ccc5[nH]ccc5c4)ccnc3c2)nc1` [GW440138], the “%Inh” value with CDK8 is 45%; in the test with CDK9, 0%; in the test on CDKL1, 0%; in the test with CDKL2 it was 7%; in the test on CDKL3, 0%; with CDKL5 it was 0%. Moreover, the “%Inh” value in the test on CHEK1 worked out at 0%; with CHEK2, 34%; in the test with CIT it was 0%; with CLK1, 20%; in the test on CLK2 it was 0%; in the test with CLK3, 8%. Also, the “%Inh” value in the test on CLK4 was found to be 19%; in the test with CSF1R-autoinhibited, 36%; in the test with CSF1R, 75%; with CSK, 0%; with CSNK1A1L, 0%; in the test on CSNK1A1 it was 0%. Also, the “%Inh” value with CSNK1D stood at 13%; with CSNK1E, 27%.
In the case of `COc1ccc(CNC(=O)NC2CCN(c3ccnc(Nc4ccc(F)cc4)n3)CC2)cc1` [GSK1379788], the “%Inh” value in the test with CDK8 turned out to be 45%; in the test with CDK9, 0%; with CDKL1, 9%; with CDKL2 it was 22%; in the test with CDKL3, 0%; in the test on CDKL5 it was 0%. Besides, the “%Inh” value in the test with CHEK1 stood at 0%; with CHEK2, 34%; in the test with CIT, 28%; in the test with CLK1 it was 13%; with CLK2 it was 0%; with CLK3 it was 11%. Further, the “%Inh” value with CLK4 is on record as 0%; in the test with CSF1R-autoinhibited, 19%; in the test on CSF1R it was 8%; in the test on CSK, 0%; in the test on CSNK1A1L it was 9%; with CSNK1A1, 0%. Further, the “%Inh” value in the test with CSNK1D stood at 42%; in the test on CSNK1E, 63%.
For `FC(F)(F)c1ccc(/C=C/c2cncnc2Nc2ccc3[nH]c(Cc4ccccc4)nc3c2)cc1` [GW709199], the “%Inh” value in the test with CDK8 stood at 64%; with CDK9 it was 0%; in the test with CDKL1 it was 42%; in the test with CDKL2, 38%; in the test with CDKL3, 0%; with CDKL5, 0%. Further, the “%Inh” value in the test on CHEK1 is listed as 0%; in the test with CHEK2, 18%; in the test with CIT, 55%; in the test with CLK1 it was 23%; in the test on CLK2 it was 0%; with CLK3, 11%. The “%Inh” value in the test on CLK4 is reported as 0%; in the test on CSF1R-autoinhibited it was 0%; in the test with CSF1R it was 4%; in the test with CSK, 0%; with CSNK1A1L, 36%; in the test with CSNK1A1, 33%. The “%Inh” value with CSNK1D is 3%; in the test with CSNK1E, 28%.
Turning to `Cc1ccc(S(=O)(=O)Nc2ccc(Nc3nccc(Nc4cccc5[nH]ncc45)n3)cc2)cc1` [GSK581271], the “%Inh” value in the test on CDK8 worked out at 13%; in the test on CDK9, 0%; in the test on CDKL1, 2%; with CDKL2, 22%; with CDKL3 it was 0%; in the test on CDKL5 it was 0%. Moreover, the “%Inh” value with CHEK1 worked out at 0%; in the test on CHEK2 it was 0%; in the test on CIT it was 28%; in the test with CLK1 it was 85%; in the test on CLK2 it was 0%; with CLK3 it was 13%. The “%Inh” value came out at 87% with CLK4; 0% with CSF1R-autoinhibited; 22% in the test with CSF1R; 0% in the test on CSK; 5% in the test with CSNK1A1L; 0% in the test on CSNK1A1. For the same compound, the figures for the “%Inh” value in the test with CSNK1D and with CSNK1E were 46% and 36%, respectively.
On to `CC(C)(C)c1ccc2nccc(Nc3cccc(O)c3)c2c1` [GW856795], for which the “%Inh” value in the test on CDK8 turned out to be 68%; in the test with CDK9 it was 0%; with CDKL1, 8%; in the test on CDKL2 it was 0%; in the test on CDKL3, 19%; in the test on CDKL5, 0%. Further, the “%Inh” value in the test on CHEK1 came out at 74%; in the test with CHEK2, 0%; in the test on CIT, 21%; with CLK1 it was 17%; with CLK2, 0%; in the test on CLK3, 0%. In addition, the “%Inh” value in the test on CLK4 worked out at 0%; in the test with CSF1R-autoinhibited, 54%; in the test with CSF1R, 12%; in the test on CSK it was 0%; in the test on CSNK1A1L, 0%; in the test on CSNK1A1, 26%. The “%Inh” value with CSNK1D and in the test on CSNK1E was 0% throughout.
Consider `Nc1ncnc2c1nc(-c1ccccc1)n2-c1ccccc1` [SKF-97293], for which the “%Inh” value with CDK8 was determined as 0%; in the test with CDK9, 0%; with CDKL1, 3%; in the test with CDKL2, 0%; in the test on CDKL3 it was 7%; in the test on CDKL5, 14%. Also, the “%Inh” value in the test on CHEK1 amounted to 4%; in the test with CHEK2 it was 11%; with CIT it was 11%; in the test on CLK1, 15%; in the test with CLK2, 28%; with CLK3, 25%. Moreover, the “%Inh” value in the test on CLK4 was found to be 20%; in the test with CSF1R-autoinhibited, 22%; in the test with CSF1R, 7%; in the test on CSK, 22%; in the test with CSNK1A1L, 0%; with CSNK1A1, 0%. Besides, the “%Inh” value was 10% with CSNK1D and 23% in the test on CSNK1E.
On to `O=C(Nc1cccc(-c2nn3ccccc3c2-c2ccnc(Nc3cccc(C(F)(F)F)c3)n2)c1)c1c(F)cccc1F` [GSK292658], for which the “%Inh” value in the test on CDK8 is on record as 14%; with CDK9 it was 0%; in the test on CDKL1, 0%; in the test on CDKL2 it was 24%; in the test on CDKL3, 0%; in the test on CDKL5 it was 0%. Moreover, the “%Inh” value in the test with CHEK1 came out at 10%; in the test with CHEK2 it was 0%; in the test with CIT, 44%; in the test with CLK1, 23%; in the test on CLK2 it was 0%; in the test on CLK3, 0%. The “%Inh” value in the test on CLK4 amounted to 8%; with CSF1R-autoinhibited it was 0%; in the test on CSF1R it was 89%; in the test with CSK, 31%; with CSNK1A1L, 5%; in the test on CSNK1A1, 16%. The “%Inh” value with CSNK1D was determined as 2%; with CSNK1E, 46%.
As to `Cc1cccc(Nc2nc(N[C@H]3CCNC3)ncc2C(N)=O)c1.Cl` [GSK2197149], the “%Inh” value with CDK8 turned out to be 0%; with CDK9, 7%; in the test with CDKL1 it was 12%; in the test with CDKL2, 7%; in the test on CDKL3 it was 0%; in the test on CDKL5, 0%. Also, the “%Inh” value in the test on CHEK1 stood at 52%; in the test on CHEK2, 71%; in the test with CIT it was 76%; in the test on CLK1, 51%; with CLK2, 71%; in the test with CLK3, 37%. Also, the “%Inh” value is recorded as 33% with CLK4; 0% with CSF1R-autoinhibited; 87% in the test on CSF1R; 0% in the test on CSK; 78% with CSNK1A1L; 75% in the test with CSNK1A1. The “%Inh” value turned out to be 67% with CSNK1D and 86% with CSNK1E.
Take `Cn1cc(-c2ccc3c(c2)CCN3C(=O)Cc2cccc(F)c2)c2c(N)ncnc21` [GSK2603358]: the “%Inh” value in the test on CDK8 is given as 97.8%; in the test with CDK9, 7%; with CDKL1, 6%; in the test with CDKL2, 43%; in the test on CDKL3, 0%; in the test with CDKL5, 0%. Besides, the “%Inh” value with CHEK1 stood at 5%; in the test with CHEK2 it was 0%; with CIT, 20%; with CLK1, 18%; in the test with CLK2, 0%; in the test with CLK3, 0%. Also, the “%Inh” value was found to be 39% with CLK4; 26% in the test with CSF1R-autoinhibited; 94.7% in the test on CSF1R; 14% in the test on CSK; 5% in the test with CSNK1A1L; 0% in the test with CSNK1A1. Further, the “%Inh” value came out at 20% with CSNK1D and 77% in the test with CSNK1E.
